Screens deposited in PubChem BioAssay by several laboratories.
Rows were chosen to be rich in hits. Some 4.8% of all compounds tested hit in one or more screens of this group.
tim10-1 inh: tim10-1 yeast growth inhibition; S. cerevisiae tim10-1 ts strain growth, BacTiter-Glo, 24 h; inhibition, % at 20 µM; 330,000 tested, 2.2% active; AID 463190;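 active means inhibition of at least 40%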;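 further: mutant grown at 25 °C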
tim23-1 inh: inhibits growth of tim23-1 mutant yeast | 330,000 tested, 1.3% active | S. cerevisiae tim23-1 growth, BacTiter-Glo luminescence, 24 h | inhibition, % at 20 µM;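 active means growth inhibition of the mutant yeast at or above 50%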;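 further: temperature-sensitive mutant grown at 25 °C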
PfHsp90 set2: inhibits growth of yeast expressing Plasmodium falciparum Hsp90 | 310,000 tested, 0.32% active | S. cerevisiae expressing PfHsp90, BacTiter-Glo ATP, 48 h; yeast lacking PDR1 and PDR3 efflux regulators | inhibition, % at 9.4 µM;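 active means every replicate shows inhibition above about 80%, whatever the replicate mean, limit read from the data; inconclusive means mean inhibition reaches the set limit but some replicate falls short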
SKKanGAS inh: inhibitors of SKKanGAS S. pyogenes growth in kanamycin (SK-promoter or general growth effect); BacTiter-Glo, 6 h; AID 1662; 300,000 tested, 1.3% active; inhibition, % at 7.5 µM;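 active means mean replicate score, as percent of positive control median, at least 50; inconclusive means mean below 50 but one replicate at or above 50; inactive means mean and every replicate below 50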;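 further: strain carries kanamycin resistance gene driven by streptokinase promoter and grows in 40 µg/ml kanamycin; loss of luminescence reflects streptokinase promoter inhibition or plain growth inhibition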
NALP1 inh: blocks the NALP1 inflammasome reconstituted in yeast; S. cerevisiae NALP1/ASC/caspase-1 growth, X-gal OD620, 72 h; inhibition, % at 10 µM; 280,000 tested, 0.61% active; AID 2071; in the data active means inhibition mostly above about 24%, no sharp cut-off; inactive means mostly below about 32%
TIM10 inh: inhibits growth of TIM10 yeast strain | S. cerevisiae TIM10 strain growth, BacTiter-Glo luminescence, 24 h | inhibition, % at 10 µM | 330,000 tested, 1.4% active;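 active means inhibition of 40% or more at the single tested concentration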;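 further: wild-type TIM10 isogenic control strain grown at permissive 25 °C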
Each line names hits and unclear results; the compound was inactive in the other large screens.

O=C(Nc1nnc(C2=COCCO2)o1)c1ccc(Cc2ccccc2)cc1	SKKanGAS inh 93 (no result: PfHsp90 set2)
Cc1cnn(C(=O)c2cc(-c3ccccn3)nc3ccc(Cl)cc23)c1	NALP1 inh 41
COc1ccc(Nc2nccc(OC)c2C#N)cc1	none
C=CCn1c(NC(C)c2cc(Cl)ccc2O)nc2ccccc21 (stereo not drawn)	NALP1 inh 47.2
COc1ccccc1-c1cc(C(F)(F)F)nc(S(=O)(=O)CCCC(=O)Nc2cc(C)on2)n1	none
COCCCNC(=O)c1c(N)n(/N=C/c2cccnc2)c2nc3ccccc3nc12	none
CCOC(=O)C(NS(=O)(=O)c1ccccc1)(C(F)(F)F)P(=O)(OCC(C)C)OCC(C)C (stereo not drawn)	NALP1 inh 34
Cc1ccc(C(=O)N2CCCCC2)cc1S(=O)(=O)N1CCCC1	none
COc1ccccc1OCC(=O)NCCNC(=O)COc1ccccc1OC	none
COc1ccc(NC(=O)COC(=O)/C=C/C(=O)OCC(=O)Nc2ccc(OC)c(Cl)c2)cc1Cl	none
CC(C)c1ccc(O)c(NC(=S)NC(=O)c2ccc3c(c2)OCO3)c1	SKKanGAS inh 60
COc1ccc(N(C(=O)c2ccncc2)S(=O)(=O)c2ccc(F)cc2)cc1	none (no result: PfHsp90 set2)
Cc1ccc(S(=O)(=O)NCC2CCC(C(=O)NCc3ccc4c(c3)OCO4)CC2)cc1 (stereo not drawn)	NALP1 inh 41
O=C(CSc1ccc(F)cc1)N1CCOCC1	none
COc1ccc2c3n([n+]([O-])c2c1)CCN=C3c1cc(Cl)c(N)c(Cl)c1	none (no result: SKKanGAS inh, NALP1 inh)
COc1ccc(S(=O)(=O)/N=C2/NC(=O)/C(=C\c3cc(OC)c(OC)cc3[N+](=O)[O-])S2)cc1	none
Cc1ccccc1C(=O)NNC(=O)/C=C\C(=O)O	none
COc1cccc(NC(=O)COC(=O)COc2cccc3c2OC(C)(C)C3)c1	none
CSc1ncc(F)c(N(CCO)CCO)n1	none
CC(=O)Nc1ccc2[nH]c3ccccc3c2c1	none
Cc1cc(N)n2ncc(-c3ccccc3)c2n1	none
CSCCC(=O)N1CCC(n2nccc2NC(=O)CCCc2ccccc2)CC1	none
COc1cccc(C2NC(=O)c3ccccc3O2)c1OC (stereo not drawn)	none (no result: PfHsp90 set2)
Cc1ccc(N(C(C)C(=O)N2CCCC2)S(C)(=O)=O)cc1 (stereo not drawn)	none
CCOc1ccc(-n2c(C)cc(/C=C3/C(=N)N4C(=NC3=O)SN=C4S(C)(=O)=O)c2C)cc1	SKKanGAS inh 84
CCC(CC)C1=NN2C(=N)/C(=C\c3cc(C)n(-c4cccc(C)c4)c3C)C(=O)N=C2S1	SKKanGAS inh 86
COc1ccc(/C=C/C(=O)NC(=S)NNC(=O)c2cc(OC)c(OC)c(OC)c2)cc1OC	SKKanGAS inh 88.9 (no result: PfHsp90 set2)
CC1(C)C(c2cccs2)=NC(c2ccccc2)N1O (stereo not drawn)	none
COc1cc(C(=O)NNC(=S)NC(=O)c2ccc3c(c2)OCO3)cc(OC)c1OC	SKKanGAS inh 77 (no result: PfHsp90 set2, NALP1 inh)
Cc1cc(NC(=O)CSc2nnnn2-c2ccccc2C)no1	none
COc1ccc(CSCCNC(=S)Nc2ccccc2)cc1Cl	SKKanGAS inh 63
CCc1ccc2[nH]c(=O)c(C(c3nnnn3Cc3ccccc3)N3CCOCC3)cc2c1 (stereo not drawn)	none
C/C(=N\NC(=O)c1ccccc1N)c1ccc(NC(=O)Cc2ccccc2)cc1	SKKanGAS inh 67
O=C(Nc1nnc(C2CC2)o1)c1ccc(S(=O)(=O)N2CCCc3ccccc32)cc1	SKKanGAS inh 91
Cc1cc(C)c2[nH]c(O)c(N=Nc3ccc(C(=O)O)cc3)c2c1	SKKanGAS inh 73.5
COc1cc(C(=O)NNC(=S)NC(=O)c2ccccc2C)cc(OC)c1OC	SKKanGAS inh 60
c1ccc(CN2CCN(CCOCCOc3cccc4ccccc34)CC2)cc1	NALP1 inh 38 (no result: PfHsp90 set2)
COc1cc2c(cc1OC)C(C)N(C(=O)c1cc3n(n1)C(C(F)(F)F)CC(c1ccco1)N3)CC2 (stereo not drawn)	none
Cc1ccc(S(=O)(=O)/N=C(\c2ccc(F)cc2)n2c(C)nc3ccccc32)cc1	none
Cc1onc(-c2c(Cl)cccc2Cl)c1C(=O)Nc1nc(C(C)(C)C)cs1	NALP1 inh 36
COCC1CCN(Cc2cn[nH]c2-c2cc(OC)c(OC)c(OC)c2)CC1	none
O=C(CCN1CCOCC1)NNC(=O)Nc1cccc(Cl)c1	none
Cc1ccc(S(=O)(=O)NCC23C=CC(O2)C2C(=O)N(c4ccccc4)C(=O)C23)cc1 (stereo not drawn)	PfHsp90 set2 106
CCN(CC)c1nc(C(F)(F)F)nc2c1nnn2Cc1ccccc1	SKKanGAS inh 58
Cc1cccc2sc(NC(=O)c3ccc(NS(=O)(=O)c4cccs4)cc3)nc12	SKKanGAS inh 79
COCCn1c(SCC(=O)Nc2ccccc2OC)nc2ccccc2c1=O	none
CC(=O)c1c(C)[nH]c(C(=O)N2CCN(c3ncccn3)CC2)c1C	NALP1 inh 38.2
CSc1cccc(NC(=O)OC2CCCCCCCCCCC2)c1	SKKanGAS inh 66
O=C(CN1CCN(c2ccccc2O)CC1)NC(c1ccccc1)c1ccccc1	none
COC(=O)c1cc(C(=O)c2ccc(Cl)cc2Cl)cn1C	none
Cc1ccc(Oc2ccc3c(c2)C(=O)N(c2ccc(S(=O)(=O)Nc4nccs4)cc2)C3=O)cc1	SKKanGAS inh 93
Cc1ccc(C)c(Cn2c(CN(C)Cc3ccccc3)nc3c2c(=O)n(C)c(=O)n3C)c1	NALP1 inh 40.2
CCc1nnc(NC(=O)CSc2nnc(-c3cccnc3)n2CC)s1	NALP1 inh 40
COc1ccc(-c2cc(C(=O)OCC(=O)N(C)C)c3ccccc3n2)cc1	none
COc1cc(/C=C2\SC(=Nc3ccccc3)N(CCc3c[nH]c4ccccc34)C2=O)ccc1OC(C)C(=O)O (stereo not drawn)	SKKanGAS inh 54.5
O=C(NCC1CCCO1)c1sc(=S)n2c1[nH]c(=O)c1ccc(C(=O)N3CCCCC3)cc12 (stereo not drawn)	none
Cc1nnc(-c2cccc(Br)c2)c2cn(-c3ccc(Br)cc3)nc12	SKKanGAS inh 56
CSc1nc2ccccc2cc1/C=C(\C#N)c1ccccc1	none
COC(=O)c1ccc(N2CCCCC2)c(NC(=O)c2ccco2)c1	none
COc1ccc(CNC(=O)CN2CCN(C(c3ccccc3)c3ccccc3)CC2)cc1	NALP1 inh 37.2
COCc1cc(Sc2c(Cl)cccc2Cl)nc(-c2ccccc2)n1	SKKanGAS inh 66
